Sampled rows, rich in hits. Any-hit rate of the full collection: about 2.4%.
GLS inhibitor – glutaminase GLS (human) inhibition; 410,000 compounds, 0.21% hits; AID 624170; GLS enzymatic activity, qHTS titration; Potency, µM (doses to about 45.5 µM), hits mostly inhibitors
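hKGA; 45 mM KH2PO4 pH 8.2 + 0.02% Tween-20; cpd via pin tool; 1 mM Gln soln; GluOx/HRP/Amplex Red; RT 30 min; fluor. t0 & final.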
GCN5L2 inh – blocks human GCN5L2 histone acetyltransferase | Potency, µM (series often up to 58.9 µM), most hits filed as inhibitors | Q92830 | 390,000 compounds, 0.21% hits | GCN5L2 HAT assay, ThioGlo1 CoA-SH fluorescence
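Compounds, pin-transferred from DMSO stocks, meet 20nM GCN5L2 for 15 min before the reaction begins with H3(1-25) peptide (75uM) and acetyl-CoA (70uM). Thiol-reactive ThioGlo1 reports CoA release over 20 min at room temperature.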
Pol kappa inh – blocks human DNA polymerase kappa activity. Q9UBT6. purified Pol kappa, fluorescent DNA synthesis assay, 10 min. Potency, µM (series often up to 107 µM), actives largely listed as inhibitors. 400,000 compounds, 0.53% hits
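10 nM Pol kappa was preincubated with compounds for 15 min at room temperature. Reaction started with 50 nM (final) substrate. Fluorescence read kinetically at 0 and 10 min.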
Pol iota inh – blocks human DNA polymerase iota activity; Pol iota fluorescent replication assay, 10 min; Q9UNA4; 390,000 compounds, 1% hits; Potency, µM (doses to about 115 µM), usual class: inhibitors
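Pol iota at 10 nM preincubated 15 min with compounds at room temperature; reaction started with fluorescent substrate, 50 nM final. Fluorescence read kinetically at 0 and 10 min; buffer-only wells as negative control.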
POLB inh – inhibitors of human DNA polymerase beta; P06746; Pol beta primer extension/strand displacement, fluorescence kinetic; Potency, µM (highest dose often 114 µM), hits mostly inhibitors; 340,000 compounds, 1.3% hits
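Homogeneous kinetic assay of primer extension and strand displacement by 10 nM Pol beta, preincubated 15 min at room temperature with compound before 50 nM substrate (final) was added. Read at 0 and 10 min; four-parameter Hill fit.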
POLH inh – blocks human DNA polymerase eta activity | 390,000 compounds, 1.2% hits | AID 588591 | Potency, µM (highest dose often 114 µM), most hits filed as inhibitors | recombinant Pol eta, fluorescent DNA replication assay
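Pol eta (10 nM) was preincubated with compounds for 15 min at room temperature, after which fluorescent replication substrate (50 nM final) was added to start the reaction. Fluorescence was read kinetically at 0 and 10 min.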
Hits are given with their value; - = inactive; ? = inconclusive; . = no result given. Calls follow the shape of the dose curve; as a rule, active = well fitted inhibition curve with a large enough effect; inconclusive = small, poorly fitted or top-dose-only effect, or another doubt; inactive = no such curve, though single readings can be large or run the other way.

SMILES	GLS inhibitor	GCN5L2 inh	Pol kappa inh	Pol iota inh	POLB inh	POLH inh
COc1ccc2ccc3c(c2c1)N=CC1(O3)N(C)c2ccccc2C1(C)C (stereo unspecified)	-	-	-	5.01µM	?	-
C/C(=N/NC(=O)c1cccs1)c1cccs1	-	-	-	-	-	-
Cn1cnnc1SCC(=O)N1N=C2/C(=C/c3ccco3)CCCC2C1c1ccco1 (stereo unspecified)	-	-	-	?	-	-
O=C(N/N=C\c1ccc(-c2ccccc2[N+](=O)[O-])o1)C1COc2ccccc2O1 (stereo unspecified)	-	-	-	-	-	?
CCCCN1CC[C@H]2C=CC[C@@H](C(=O)NC3CCCCC3)[C@H]2C1=O	.	.	-	-	.	.
O=C(/C=C/c1ccco1)N(Cc1ccccc1F)C1CCS(=O)(=O)C1 (stereo unspecified)	-	-	-	50.1µM	?	?
NC(=S)n1[nH]c(-c2ccc([N+](=O)[O-])cc2)c(N=Nc2ccc(O)cc2)c1=O	-	-	?	?	-	?
COc1ccc(Cl)cc1NC(=O)Cn1nnc(C(=O)NCCc2ccc(OC)c(OC)c2)c1N	-	-	-	?	?	-
CNc1c(Br)cc(C=O)cc1Br	.	.	-	-	.	.
CCOc1ccc(Nc2c3ccccc3nc3ccccc23)cc1	-	-	-	-	20µM	-
OC1OC[C@@H](O)[C@@H](O)[C@@H]1O (stereo partly specified)	.	-	-	.	.	.
O=C(COC(=O)c1cccc(Br)c1)NCc1ccco1	-	-	?	25µM	.	79µM
CCCCCCCCCC[n+]1cccc2cc(Br)ccc21	.	.	-	-	.	.
CN(C)c1ccc(/C=C/c2ccc3ncccc3c2)cc1	.	.	-	?	.	.
CC1=NN(c2ccccc2C)C(=O)C1	-	.	-	3.2µM	.	-
CC(C)=CCC/C(C)=C\CC/C(C)=C\CC/C(C)=C\CC1=C(C)C(=O)c2ccccc2C1=O	-	.	.	.	.	.
COc1cccc(C(=O)NC(=NCCc2c[nH]c3ccc(OC)cc23)Nc2nc(C)cc(C)n2)c1	-	-	-	-	-	-
Brc1ccc(/C=C2\C=Cc3ccccc32)cc1	.	.	-	-	.	.
Cn1cnc([N+](=O)[O-])c1SCC(=O)NN	-	-	?	79µM	-	-
CCCCSc1nnc2c(n1)OC(c1ccc(C)s1)Nc1ccccc1-2 (stereo unspecified)	-	-	-	-	-	-
Cc1ncc(CO)c2c1Oc1nc(-c3ccccc3F)nc(SCC(=O)N(C)c3ccccc3)c1C2	-	-	-	?	-	79.4µM
O=C1CCc2cc(-c3csc(-c4ccc(O)cc4)n3)ccc2N1	.	.	?	-	.	.
Cc1ccc2c(CC(=O)N3CCN(S(=O)(=O)c4ccccc4)CC3)coc2c1	-	-	?	?	.	32µM
COc1cc(/C=C/C(=O)OCC(=O)NCc2ccco2)ccc1OC(F)F	-	-	-	-	-	-
O=C(Nc1ccccc1)c1nc[nH]c1C(=O)NCCCNC(=O)c1[nH]cnc1C(=O)Nc1ccccc1	-	-	-	-	.	-
SMILES	GLS inhibitor	GCN5L2 inh	Pol kappa inh	Pol iota inh	POLB inh	POLH inh
CCOc1cccc(=O)c2c(C)n(Cc3ccco3)c(C)c12	.	-	-	-	25µM	-
N#Cc1ccc(/C=C2\CCCCn3c2nc2cc(C(=O)O)ccc2c3=O)cc1	-	-	-	-	?	-
COc1cccc(CNC(=O)CN(c2ccc(C(C)C)cc2)S(=O)(=O)c2c(C)n[nH]c2C)c1	-	-	-	-	-	-
O=S(=O)(Cc1cc(NCc2ccccc2)nc(-c2ccncc2)n1)c1ccccc1	-	-	-	-	79µM	-
O=c1[nH]c(S)c(/C=C2\C=Nc3ccccc32)s1	-	-	-	-	-	40µM
CC1CC=CC2C1C(=O)N(Cc1ccccc1)C2c1ccc(-c2ccc(N(C)C)cc2)cc1F (stereo unspecified)	.	.	-	-	.	.
CCOc1cccc(CNc2ccc(O)cc2)c1OCc1ccc(Cl)cc1	-	-	-	11µM	-	50µM
O=C(O)c1ccc(CSc2nc(-c3ccc(Cl)cc3)cc(C(F)(F)F)n2)cc1	-	-	-	?	89µM	-
Cc1ccc(S(=O)(=O)NN2C(=O)/C(=C/c3ccc(C(=O)O)cc3)SC2=S)cc1	-	-	?	13µM	-	-
Cc1oc2ncn(CC(C)C)c(=O)c2c1C(=O)NCCCN1CCCCC1C (stereo unspecified)	-	-	-	-	-	-
Cc1ccc(S(=O)(=O)N(C)CCCN(C)c2nc(-c3cccs3)nc3ccccc23)cc1	.	.	-	-	.	.
COc1ccccc1C(=O)O/N=C(\N)c1ccccn1	-	-	-	-	-	-
COc1ccccc1NC(C)C(=O)c1c[nH]c2ccccc12 (stereo unspecified)	.	.	-	-	.	.
O=C(CCc1nc2sc3c(c2c(=O)[nH]1)CCCC3)Nc1ccccc1Cl	-	-	?	45µM	.	?
O=C(CCCCCNC(=O)c1ccccc1)N/N=C/c1ccccc1O	-	-	-	-	-	-
O=C(O)c1c2c(nc3ccc(Cl)cc13)CCC2	-	-	-	-	16µM	?
COc1ccc(N2C(=O)C(Cl)=C(N3CCCC3)C2=O)cc1	-	-	-	-	-	-
O=C(COc1ccccc1/C=C1\SC(=O)NC1=O)Nc1ccc(F)cc1	-	-	-	-	?	71µM
O=C(COC(=O)/C=C/c1ccc2ccccc2n1)NNC(=O)c1ccccc1	-	.	.	.	.	40µM
COc1cccc(C(=O)Nc2cccc(OCc3cc(=O)n4cc(C)ccc4n3)c2)c1	?	-	-	?	-	-
CC(=O)OCCNc1cc(SCc2ccco2)c2nonc2c1[N+](=O)[O-]	-	-	79µM	18µM	?	?
CC(C)(C)C1=CC(=O)C(=O)C(C(C)(C)C)=C1	5.6µM	?	-	-	-	-
O=c1c(Cl)c(N2CCCCC2)cnn1-c1nc2ccccc2[nH]1	-	-	-	-	-	-
CO/N=C(\C(=O)N[C@@H]1C(=O)N2C(C(=O)O)=C(COC(N)=O)CS[C@H]12)c1ccco1	?	-	?	40µM	?	2.5µM
COc1ccc(-c2csc(NC(=O)CSc3nc4ccccc4c(=O)[nH]3)n2)cc1	?	-	?	35µM	-	?
O=C(COC(=O)c1ccccc1)NCc1ccco1	-	-	?	28µM	25µM	13µM
COc1ccc(NC(=O)CSc2nc(O)cc(=O)n2-c2ccccc2)cc1	-	-	-	79µM	?	-
CC(=O)NC1C(=O)N(CCN2CCOCC2)c2ccc(C)cc21 (stereo unspecified)	?	-	-	-	?	25µM

High-throughput results (PubChem)
